# Bioassay records as filed in PubChem.
# Shown are actives, neighbours in structure and some others; about 28% of the full set was active somewhere.
# CYP2C9 activ = human CYP2C9 activators, primary screen, biochemical, luminescence | 1.4% of 96,000 active | AID 1024, 2008 | Cytochrome P450 2C9 (Homo sapiens), P11712 | recombinant CYP2C9, luciferin-H conversion; hits give high values; factor 1 = untreated enzyme, 0 = blocked | activation factor at 5 µM;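 active = activation factor of 2 or more for CYP2C9 at a 5 µM dose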;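 also: 0 = sulfaphenazole-blocked wells and 1 = vehicle-only wells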
# Target sequence (P11712 whole entry, looked up): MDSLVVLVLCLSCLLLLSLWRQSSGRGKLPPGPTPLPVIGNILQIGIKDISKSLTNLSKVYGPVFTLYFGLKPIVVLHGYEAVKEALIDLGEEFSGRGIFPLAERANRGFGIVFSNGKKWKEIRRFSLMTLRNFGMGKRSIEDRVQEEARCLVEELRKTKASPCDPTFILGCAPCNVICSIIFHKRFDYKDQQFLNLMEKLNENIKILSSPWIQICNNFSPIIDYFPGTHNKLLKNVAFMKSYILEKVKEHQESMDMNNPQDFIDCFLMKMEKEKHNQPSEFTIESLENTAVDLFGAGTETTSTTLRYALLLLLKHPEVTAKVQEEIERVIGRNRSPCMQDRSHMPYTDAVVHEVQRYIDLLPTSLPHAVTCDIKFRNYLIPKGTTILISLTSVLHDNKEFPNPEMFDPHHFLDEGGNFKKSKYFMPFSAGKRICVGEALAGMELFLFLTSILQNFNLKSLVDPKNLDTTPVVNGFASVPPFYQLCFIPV
# CYP2C19 inh = blockers of cytochrome P450 2C19 activity – biochemical, luminescence, ADME assay, primary screen. 21% of 96,000 active. inhibition, % at 5 µM. AID 778, 2007. CYP2C19 Supersomes, luciferin-H EGE luminescence, 30 min;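 active = CYP2C19 inhibition above a set limit at 5 µM in the primary screen, cut at about 50% in these data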;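 also: plate controls were negative control wells for no effect and 2.5 mM tranylcypromine positive control for full effect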
# D1 allo mod = D1 CRE-luciferase signal change, two-sided – cell-based, HEK293 D1, dopamine EC30, D1 allosteric modulator project, primary screen. D(1A) dopamine receptor (Homo sapiens), P21728. dopamine EC30 potentiation; actives deviate in either direction. B-score at 10 µM. 5.9% of 58,000 active;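 active = luminescence count or its row- and column-corrected plate score outside the 99.7% band of the plate's sample wells, on either side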
# hDAT+cocaine = changed hDAT dopamine uptake under cocaine IC80, either direction, primary screen, cocaine antagonist project, cell-based, LLC-PK1 hDAT, [14C]-dopamine uptake, MLSMR | Sodium-dependent dopamine transporter (Homo sapiens), Q01959 | LLC-PK1 hDAT cells, [14C]-dopamine uptake with cocaine IC80; actives deviate in either direction | B-score at 10 µM | 1.3% of 110,000 active | AID 449768, 2010;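 active = Z score or B-score, a plate-position-corrected score, falls beyond the plate's 99.7% confidence bounds, in either direction; inactive = both scores lie inside the 99.7% bounds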;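 also: scored against the spread of the other compound wells on the same plate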
# CYP2C9 inh = blockers of cytochrome P450 2C9 activity – biochemical, luminescence, ADME assay, primary screen; inhibition, % at 5 µM; CYP2C9 Supersomes, luciferin-H conversion; 20% of 96,000 active;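 active = blocking of liver enzyme CYP2C9 beyond about 50% at 5 µM, limit read from the data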
# CYP2C19 act = human CYP2C19 activators, primary screen, biochemical, luminescence | Cytochrome P450 2C19 (Homo sapiens), P33261 | recombinant CYP2C19, luciferin-H EGE luminescence; hits give high values; 0 = fully inhibited enzyme, 1 = untreated enzyme | activation factor at 5 µM | 96,000 tested, under 10 active | AID 1025, 2008;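 active = activation factor of at least 2 at 5 µM in the primary screen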;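 also: 0 = wells with 2.5 mM tranylcypromine and 1 = vehicle-only wells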
# Active calls of the source: *; · = no result shown.
SMILES,CYP2C9 activ,CYP2C19 inh,D1 allo mod,hDAT+cocaine,CYP2C9 inh,CYP2C19 act
O=C(c1ccccc1)N1CCN(C2CCCCCC2)CC1,1,17,-0.38,-0.084,-3,0.8
CCCN(CCC)c1nc(N)nc(-c2cc(Cl)ccc2OC)n1,0.8,58*,·,1,16,0.4
C=CCn1c(-c2ccc(N)cc2)nc2ccccc21,0.7,23,-1.5,-0.065,33,0.8
Cc1cccc(N2C(=O)CC(Sc3nnc(C)s3)C2=O)c1 (stereo not given),·,·,·,0.014,·,·
O=C(C1=C[C@H](C2CCCCC2)C[C@H](OCCCCO)O1)N1CCN(Cc2ccc3c(c2)OCO3)CC1,·,·,·,2.2*,·,·
Cn1c(SCc2nc(-c3ccc(Br)cc3)no2)nnc1-c1ccco1,0.7,6,·,0.39,25,0.9
CCOC(=O)c1ccc(N2C(=O)C3CC=C(C)CC3C2=O)cc1 (stereo not given),1,3,-0.23,0.028,3,1
COc1ccc(C2=CSC3=C(C(=O)c4cccc(S(=O)(=O)N(C)C)c4)CCN23)cc1,0.4,86*,·,0.19,64*,0.1
Cc1cc(C)nc(N2CCCC(C(=O)Nc3cc(F)ccc3C)C2)n1 (stereo not given),1.3,65*,-0.02,·,-26,0.4
COCCN1C(=O)N[C@@H](c2cccc(F)c2)C(C(=O)OC)=C1C,·,·,·,0.13,·,·
COCC(=O)Nc1ccccc1C#N,1,4,·,·,-5,1
O=C1CC(C(=O)Nc2cccc3ccccc23)C2(CCCC2)O1 (stereo not given),1,16,·,-0.28,1,0.8
CCOC(=O)CCCNC(=O)COC(=O)c1cccc(C)c1O,0.5,67*,·,-0.41,47,0.3
Cc1ccc(-c2noc(CCCc3ccccc3)n2)cc1,1.1,-5,·,1,-8,1
CC(=O)C1=C(O)C(=O)N(c2cccc(C(=O)O)c2)C1c1ccc(F)cc1 (stereo not given),·,·,-0.18,·,·,·
CCNc1oc(COc2ccccc2F)nc1C#N,0.6,96*,2.6,0.8,39,0
COc1ccc(NCc2ccc3c(c2)OCO3)cc1Cl,0.1,98*,3.2,-0.78,86*,0
CCCCC(=O)Nc1ccc(NC(=O)C2CC2)nc1,·,·,0.096,-0.091,·,·
CCc1nnc(NS(=O)(=O)c2ccc(N3C(=O)C4CC=C(Cl)CC4C3=O)cc2)s1 (stereo not given),0.5,13,-0.36,-0.14,50*,0.9
CC(C)(C)C(=O)Nc1cccc(-c2nc3ccccc3[nH]2)c1,0.1,53*,·,2.2,85*,0.5
Cc1ccccc1COC[C@H](CC(C)C)N1CCN(C(=O)c2cccc(C(F)(F)F)c2)CCC1=O,·,·,·,0.75,·,·
COc1ccccc1NC(=O)C1C2C=CC3(CN(Cc4cccnc4)C(=O)C13)O2 (stereo not given),0.8,14,·,-0.5,20,0.9
C#CCSc1nnc(-c2sc(-c3ccccc3)nc2C)n1C,0.6,87*,·,1.5,41,0.1
Cc1cccc(CN2C(=O)[C@H]3Cc4c([nH]c5ccccc45)C(C)(C)N3C2=O)c1,·,·,·,0.93,·,·
CC(C)CCOP(=O)(c1ccc(N(C)C)cc1)C(O)c1ccccc1F (stereo not given),0.5,74*,0.38,-2,48,0.3
COc1cc(O)cc2c1[C@@H]1Oc3c(ccc(O)c3CC=C(C)C)[C@@H]1CO2,·,·,·,0.19,·,·
CCOC(=O)c1cc(-c2ccc(C#N)cc2)nc2c1c(C)nn2CCC#N,0.5,11,·,-0.35,52*,0.9
